About 940 (45%) of roughly 2,100 compounds were called active. Another 48% or so got no clear call; they are omitted. Calls come from the whole dose curve; as a rule, active = well fitted inhibition curve with a large enough effect; inconclusive = small, poorly fitted or top-dose-only effect; inactive = no such curve, though single readings can be large or run the other way. The set was probably picked from earlier hits. Some of the results follow.
Potency is the fitted concentration of half-maximal effect.

The nature of the assay: Confirmatory qHTS for Inhibitors of ATXN expression. Note: nearly all actives have a fitted effect of over 65% in size. The note with it: ATXN2-luciferase reporter cells, luminescence, 24 h; series mostly up to 11.5 µM. In outline:
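Cells carrying ATXN2-luciferase reporter exposed 24 h at 37 C to compound. Viability then read by CellTiter-Fluor (25 uM GF-AFC, 30 min), followed by SteadyGlo luminescence; medium-only wells set 100% inhibition.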
Regarding `CC1=CC(C)(C)Nc2ccc(OC(=O)CN3C(=O)CCC3=O)cc21`, the Potency is 3.55 µM (active). Consider `COc1cc(OC)c(OC)cc1/C=C1\CCC/C(=C\c2cc(OC)c(OC)cc2OC)C1=O`, for which the Potency is 3.98 µM (active). In the case of `COc1ccc(N=Cc2cc3c(cc2O)OC(N)=C(C#N)C3c2ccccc2)cc1` (centres undefined), the Potency result was “inactive”.

In the case of `CCCCn1c(/C=N/Nc2nc3ccccc3[nH]2)nc2ccccc21`, the Potency entry is “inactive”. As to `Cc1cc(C(=O)N/N=C/c2cc(Br)ccc2OC(=O)c2ccccc2Cl)n[nH]1`, the Potency is 3.98 µM (active). As for `COC(=O)c1ccc(/C=C2/SC(=S)N(CCCC(=O)Nc3ccccn3)C2=O)cc1`, the Potency was 14.1 µM (active). Regarding `O=C(CNC(=O)c1cccc(F)c1)N/N=C/c1cc(Br)ccc1OC(=O)/C=C/c1ccco1`, the Potency was 7.94 µM (active).

For the molecule `CC(=O)NC(c1ccc2ccccc2c1)c1ccc2cccnc2c1O` (centres undefined), the Potency was 0.141 µM (active). With `CCOC(=O)c1c(NC(=O)CSc2nnnn2-c2ccccc2)sc2c1CC(C)(C)NC2(C)C` the figure was 3.55 µM (active); with `CCn1c2ccccc2c2cc(/C=N/NC(=O)c3ccccc3)ccc21`, 3.16 µM (active); with `O=C(/C=C/c1ccco1)Oc1cc(Br)cc(/C=N/NC(=O)c2ccccc2O)c1`, 0.447 µM (active).

As for `CC(Oc1ccc(F)cc1)C(=O)Nc1nc(-c2ccccn2)cs1` (centres undefined), the Potency is 2.24 µM (active). Consider `CCOC(=O)c1c(SCCN2CCCC2)n(-c2ccccc2)c(=S)n(-c2ccccc2)c1=O`, for which the Potency was 2.24 µM (active). Turning to `CCCC(=O)NC(c1ccc(C(C)C)cc1)c1ccc2cccnc2c1O` (centres undefined), the Potency was 0.178 µM (active). As to `CSc1nc(C)cc(OCC(=O)N/N=C/c2ccccc2O)n1`, the Potency was 2 µM (active). For `COC(/C(=N/O)c1ccc(Cl)cc1)c1ccccc1` (centres undefined), the Potency result is “inactive”. For `Cc1ccc2c(c1)N(C)/C(=C/c1cccc[n+]1C)S2`, the Potency was 4.47 µM (active). With `C=CS(=O)(=O)c1c2cc(OC)ccc2nc2ccc(OC)cc12` the figure was 28.2 µM (active).

As for `CN(C)CCNC(=O)c1ccc(Cl)c2cc3ccccc3nc12`, the Potency was 6.31 µM (active). With `Cc1c(C(=O)NCc2ccc(C(F)(F)F)cc2)sc(=O)n1Cc1cccc(F)c1` the entry was “inactive”; with `Cc1cc(=O)[nH]c(N=N/C(=N/Nc2ccccc2C)c2ccccc2)n1`, 1.58 µM (active).

Regarding `Oc1cccc(C(Nc2nccs2)c2ccc3cccnc3c2O)c1` (centres undefined), the Potency is 2.51 µM (active). With `Cc1ccc2c(Cl)cc(Cl)c(O)c2n1` the figure was 5.62 µM (active); with `CCCCC(=O)NC(c1ccc(N(C)C)cc1)c1ccc2cccnc2c1O` (centres undefined), 1.26 µM (active); with `C=CCc1cccc(/C=N/NC(=O)CNc2ccccc2OC)c1O`, 5.01 µM (active).

Consider `O=C(N/N=C\c1c(O)ccc2ccccc12)c1ccc(Cn2cccn2)o1`, for which the Potency was 0.708 µM (active). With `CC[n+]1ccccc1/C=C1\Sc2ccc(C)cc2N1C` the figure was 8.91 µM (active); with `O=c1c(O)c(-c2ccccc2)oc2ccccc12`, “inactive”. `Cc1cc(O)c(C(C)C)cc1N=Cc1ccccc1[N+](=O)[O-]`: the Potency entry was “inactive”. Regarding `CC(=O)NC(c1cccc([N+](=O)[O-])c1)c1ccc2cccnc2c1O` (centres undefined), the Potency is 0.562 µM (active). As for `CC1(C)Cc2c(c(N3CCOCC3)nc3sc4c(NN)ncnc4c23)CS1`, the Potency was 8.91 µM (active).

For `C=CCNc1oc(-c2ccc(Cl)cc2)nc1C#N`, the Potency result is “inactive”.

In the case of `CCC(=O)NC(c1cc(Cl)c2cccnc2c1O)C(C)C` (centres undefined), the Potency was 2.82 µM (active). For `COc1ccc(C(=O)NNC(=S)NC(=O)c2ccccc2)cc1`, the Potency is 14.1 µM (active).

For the molecule `COc1cccc(NC(=O)/C=C/c2ccc(S(=O)(=O)N3CCOCC3)cc2)c1`, the Potency result is “inactive”. On to `CN(C)C(=O)CSc1nc(-c2ccccc2)nc2c1CCCC2`, for which the Potency was 17.8 µM (active). With `Fc1ccc2[nH]c3c(N4CCc5ccccc5C4)ncnc3c2c1` the figure was 3.98 µM (active); with `O=C(Nc1ccc2c(c1)CCC2)C1CCN(c2c3c(nc4ncnn24)CCC3)CC1`, 7.94 µM (active); with `CC(=O)NC(c1ccc(C)cc1)c1cc(Cl)c2cccnc2c1O` (centres undefined), 2.51 µM (active).

For the molecule `CCCCC(=O)NC(c1ccc(OC)c(OC)c1)c1ccc2cccnc2c1O` (centres undefined), the Potency was 2.82 µM (active). As for `COc1ccccc1N1CCN(Cc2cc(Br)c(O)c3ncccc23)CC1`, the Potency was 3.55 µM (active). `COc1cc(C(=O)O/N=C(\N)Cc2ccc([N+](=O)[O-])cc2)cc(OC)c1OC`: the Potency is 2.82 µM (active). Consider `O=C(NN=C(c1ccccc1)c1ccccn1)c1ccccc1`, for which the Potency was 2.24 µM (active). As for `O=C(N/N=C/c1cc([N+](=O)[O-])ccc1O)c1ccc(COc2ccc3c(c2)CCC3)o1`, the Potency was 3.55 µM (active). With `Cc1csc(NC(=O)COCC(=O)O)c1-c1nc2ccccc2s1` the figure was 15.8 µM (active); with `COc1ccc(OC)c(NC(=O)COC(=O)c2c3c(nc4ccccc24)CCCC3)c1`, 3.16 µM (active). Turning to `COc1ccc(CNCCC(c2ccc(OC(C)C)cc2)c2ccccc2OC)cc1` (centres undefined), the Potency was 3.16 µM (active). With `O=S(=O)(c1ccccc1)N1CCN(c2ccnc3cc(Cl)ccc23)CC1` the figure was 25.1 µM (active). With `CN1C(=O)/C(=C\c2ccccc2F)Sc2ccc(C(=O)NC3CCN(Cc4ccccc4)CC3)cc21` the figure was 3.16 µM (active).

As for `c1ccc2c(c1)c1c(c3ccccc32)CN2CCCC2C1` (centres undefined), the Potency result is “inactive”.

On to `NC(=S)N1OC[C@@H]2COc3ccc4ccccc4c3[C@@H]21`, for which the Potency is 14.1 µM (active). With `Cn1c(/C=C/c2ccc(Cl)cc2)c([N+](=O)[O-])c(=O)n(C)c1=O` the figure was 22.4 µM (active); with `COc1ccc(C(=O)c2sc(Nc3ccccc3)nc2N)cc1OC`, 28.2 µM (active); with `Cc1c(N=C2N=C(NC(=O)Nc3ccc(Cl)cc3)c3ccccc32)c(=O)n(-c2ccccc2)n1C`, “inactive”. Regarding `O=C(COc1ccccc1)NCC(=O)N/N=C/c1ccc(O)cc1O`, the Potency is 15.8 µM (active). Turning to `COC(=O)c1ccc2c(c1)C(C)(C)C(/C=C/c1ccc(OC)c(OC)c1OC)=[N+]2C`, the Potency was 3.55 µM (active). As to `CNc1ccc(Br)cc(C(=O)/C=C/c2ccc3c(c2)OCO3)c1=O`, the Potency result is “inactive”.

In the case of `CC(C)n1c(NCc2cc(Cl)ccc2O)nc2ccccc21`, the Potency entry was “inactive”.

Regarding `O=C(CN1CCOCC1)N/N=C/c1c(O)ccc2ccccc12`, the Potency is 7.08 µM (active).

On to `COc1ccc(CC(=O)N/N=C(\C)c2ccccn2)cc1`, for which the Potency is 11.2 µM (active).

As for `O=c1oc2ccccc2c(O)c1Cc1cc(Cl)c2cccnc2c1O`, the Potency was 15.8 µM (active). Turning to `N#Cc1c(NCCN)nc(-c2ccco2)c2c1CCCC2`, the Potency was 25.1 µM (active). With `Cc1nc2c(OCc3cc(Cl)cc(Cl)c3)cccn2c1N(C)C(=O)CCC1CCCC1` the figure was 22.4 µM (active). As for `COc1ccc(Cc2nnc(N/N=C/c3ccccc3O)[nH]c2=O)cc1OC`, the Potency is 1.58 µM (active).

`O=C(N/N=C\c1c(O)ccc2ccccc12)c1ccc(S(=O)(=O)N2CCCCC2)cc1`: the Potency is 0.501 µM (active).

For `COc1cc(C(=O)OC(C)C(=O)N2CCc3ccccc3C2)ccc1OCC(=O)N1CCOCC1` (centres undefined), the Potency entry is “inactive”. With `CCOC(=O)c1ccc2ncc(C(=O)OCC)c(Nc3ccc(N4CCOCC4)cc3)c2c1` the figure was 3.98 µM (active); with `COc1cccc(/C=N/NC(=O)c2c(-c3ccccc3)noc2C)c1O`, 0.708 µM (active); with `Cc1ccccc1C(=O)N1CCN(c2ccc(NC(=O)c3ccco3)cc2Cl)CC1`, 17.8 µM (active). Turning to `Oc1c(CN2CCOCC2)cc(COCc2ccccc2)c2cccnc12`, the Potency is 3.16 µM (active). Regarding `COc1ccc(-c2cc(C3CCN(c4ccc(C(C)=O)cc4[N+](=O)[O-])CC3)[nH]n2)cc1`, the Potency was 15.8 µM (active). `Cc1ccc(NC(=O)/C=C/c2ccc([N+](=O)[O-])s2)c(C)c1`: the Potency was 1.41 µM (active). Turning to `Cc1ccn2c(Nc3ccccc3C)c(-c3ccccn3)nc2c1`, the Potency was 3.55 µM (active).

As for `O=C1c2ccccc2NC(c2ccc(-c3cccc([N+](=O)[O-])c3)o2)N1O` (centres undefined), the Potency is 15.8 µM (active). As to `Cc1ccc(Nc2c(-c3ccccn3)nc3cc(C)ccn23)cc1`, the Potency is 3.55 µM (active). For the molecule `Cc1cc(C(=O)N/N=C/c2ccc([N+](=O)[O-])s2)n[nH]1`, the Potency is 8.91 µM (active). `CC1(C(=O)NC2CCN(Cc3ccccc3)CC2)CCN1Cc1ccc2ccccc2c1` (centres undefined): the Potency is 2.51 µM (active).

As to `O=C(Nc1ccc[n+](CC(=O)c2cccc3ccccc23)c1)c1ccccc1`, the Potency was 3.55 µM (active). With `CCOc1cc(CNCCO)cc(Br)c1OCc1ccccc1` the figure was 12.6 µM (active); with `COc1ccc(Cc2[nH]n3c(=O)cc(C(C)C)nc3c2-c2ccccc2)cc1`, 8.91 µM (active). With `Oc1c(C(Nc2cccc(C(F)(F)F)c2)c2cccnc2)ccc2cccnc12` (centres undefined), the Potency was 28.2 µM (active). With `Clc1ccc(C[n+]2cc(-c3ccccc3)n3c2CCCCC3)c(Cl)c1` the figure was 15.8 µM (active); with `NC(c1csc(Nc2nccc(C(F)(F)F)n2)n1)C1CCCCC1` (centres undefined), 3.55 µM (active); with `COc1cc([N+](=O)[O-])cc(/C=N/NC(=O)c2ccc(NC(=O)c3ccc(C)cc3)cc2)c1O`, 1.41 µM (active). Turning to `COc1cccc(/C=N/NC(=O)Cn2nc(C)c([N+](=O)[O-])c2C)c1O`, the Potency was 14.1 µM (active). Take `Cc1ccc(N/C(N)=N/c2nc(C)cc(N3CCCCC3)n2)c(C)c1`: the Potency is 3.98 µM (active).

As for `Cc1ccccc1C(=O)/C(C#N)=N/Nc1c(C)n(C)n(-c2ccccc2)c1=O`, the Potency is 3.55 µM (active).

As for `OC(CNCCc1ccccc1)COc1ccc(OCC(O)CNCCc2ccccc2)cc1` (centres undefined), the Potency is 12.6 µM (active).

As to `CCn1c2ccccc2c2cc(C3C(C#N)=C(N)Oc4n[nH]c(COC)c43)ccc21` (centres undefined), the Potency was 2.82 µM (active). Regarding `CC(C)Nc1nc(-c2ccccn2)nc(-c2ccccc2)c1C#N`, the Potency result is “inactive”. For the molecule `Cc1c(C(=O)N2c3ccccc3Sc3ccccc32)cccc1[N+](=O)[O-]`, the Potency entry was “inactive”. In the case of `Cc1nn(-c2ccccc2)c2nc(-c3cccs3)cc(C(=O)NN)c12`, the Potency was 14.1 µM (active).

As to `O=C(c1ccco1)N1CCN(c2ncnc3scc(-c4cccs4)c23)CC1`, the Potency entry was “inactive”. Turning to `O=C(N/N=C/c1ccc([N+](=O)[O-])s1)c1ccccc1`, the Potency was 12.6 µM (active).
